NPSR antag – qHTS Assay for Antagonists of the Neuropeptide S Receptor: cAMP Signal Transduction | Q6W5P4 | Potency, µM (doses to about 38.3 µM), for inactives: top-dose activity change, negative = inhibition, most hits filed as inhibitors | CHO-NPSR cells, cAMP TR-FRET, antagonist mode | 220,000 tested, 1% active; note: nearly all actives have a fitted effect of over 50% in size
Target sequence (Q6W5P4 whole entry, looked up): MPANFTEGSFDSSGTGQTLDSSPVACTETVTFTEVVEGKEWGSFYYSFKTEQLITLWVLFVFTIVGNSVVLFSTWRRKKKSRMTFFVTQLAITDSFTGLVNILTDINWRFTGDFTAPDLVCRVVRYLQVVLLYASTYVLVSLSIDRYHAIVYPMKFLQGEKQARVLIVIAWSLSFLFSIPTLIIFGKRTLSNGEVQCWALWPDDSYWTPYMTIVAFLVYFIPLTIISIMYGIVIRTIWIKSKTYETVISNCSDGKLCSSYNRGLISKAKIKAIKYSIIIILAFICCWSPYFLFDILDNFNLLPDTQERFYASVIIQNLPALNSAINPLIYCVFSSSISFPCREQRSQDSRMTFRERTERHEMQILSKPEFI
B2AR arrestin – qHTS assay of beta-arrestin-biased ligands of beta2-adrenergic receptor | Beta-2 adrenergic receptor (Homo sapiens), P07550 | beta-arrestin recruitment to beta2AR, cell-based reporter | Potency, µM (titrated, usually from 46.1 µM), inactives show at the highest dose activation, usual class: activators | 330,000 tested, 0.02% active;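 note: 0% = DMSO controls and full agonism = EC100 isoproterenol or metaproterenol; nearly all actives have a fitted effect of over 65% in size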
Gal4-VP16 FLuc – VP16 counterscreen qHTS for inhibitors of ROR gamma transcriptional activity; 310,000 tested, 3.5% active; AID 2546, 2010; Potency, µM (doses to about 53.6 µM), without a hit: at the highest dose activity, negative = inhibition, actives largely listed as inhibitors; Drosophila S2 Gal4-VP16 UAS-luciferase, luminescence, 20 h;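 note: Gal4-VP16 expression switched on by copper sulfate through the metallothionein promoter; nearly all actives have a fitted effect of over 50% in size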
RORg inh – qHTS for inhibitors of ROR gamma transcriptional activity | Nuclear receptor ROR-gamma (Mus musculus), P51450 | Drosophila S2 Gal4-RORgamma UAS-luciferase reporter, 20 h | Potency, µM (highest dose often 53.6 µM), for inactives: at the top dose activity change, negative = inhibition, usual class: inhibitors | 310,000 tested, 5.4% active | AID 2551, 2010; note: nearly all actives have a fitted effect of over 60% in size
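A Gal4/UAS one-hybrid system in insect cells: metallothionein-promoter Gal4–ROR gamma fusion plus Photinus luciferase reporter. Copper sulfate 700 uM final, 20 hr ambient incubation, luminescent detection after 10 min with reagent.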
* marks the source's active call; other numbers are inactive results; u = inconclusive; x = not tested or not shown; [ ] = another dose, or the depositor's remark. Compounds with a hit are over-represented: about 5.7% of the library has one in this group of screens. Calls come from the whole dose curve; as a rule, active = well fitted curve in the direction sought with a large enough effect; inconclusive = small, poorly fitted or top-dose-only effect, or another doubt; inactive = no such curve, though single readings can be large; an effect the other way counts as inactive or inconclusive. Unless noted, % is set by controls: 0 for no effect and ±100 for the full control effect; potency is the fitted concentration of half-maximal effect.

SMILES | NPSR antag | B2AR arrestin | Gal4-VP16 FLuc | RORg inh
COCCN(C(=O)c1ccc(OC2CCN(S(=O)(=O)N(C)C)CC2)cc1)C(C)C | x | 0.1% | 0.5% | 29.3%
COc1ccc(C(NC(C)=O)c2ccc3cccnc3c2O)c(OC)c1 (stereo not given) | -18.7%[46.1 µM] | 5.2% | 4.47µM* | u
Cc1ccc(NC(=O)CSCc2cc(=O)n3ccsc3n2)cc1 | x | 3.6% | -4.9% | -17.1%
O=C(CCN1C(=O)/C(=C\c2ccccc2F)SC1=S)N1CCCCC1 | x | -0.3% | -6.8% | u
CC1CCc2c(sc3ncnc(SCC(=O)c4ccccc4)c23)C1 (stereo not given) | -24.1% | -0.6% | -4.0% | 28.0%
Cc1ccc(/C=N/NC(=O)c2ccc(C(=O)N/N=C/c3ccc(C)s3)o2)s1 | -7.2%[46.1 µM] | 0.3% | -20.7% | 8.91µM*
CC1CC1C(=O)N1CCN(S(=O)(=O)c2cc(C(F)(F)F)cc(C(F)(F)F)c2)CC1 (stereo not given) | x | 0.3% | x | x
O=C(NCc1cc([N+](=O)[O-])ccc1O)c1cccnc1Sc1ccc(Cl)cc1 | x | 0.1% | -11.2% | -1.7%
CCOC(=O)CC1Sc2ccccc2NC1=S (stereo not given) | 24.0% | 3.8% | u | 3.55µM*
CCNC(=S)N/N=C(\C)c1ccco1 | -23.0% | u | 12.6µM* | 3.98µM*
CCCn1c(N)c(C(=O)COC(=O)c2c(C)noc2C)c(=O)n(C)c1=O | 20.6%[46.1 µM] | 0.2% | -13.9% | 20.7%
CCC(C)[C@H]1CNC(=S)N1CCC12CC3CC(CC(C3)C1)C2 (stereo not given in full) | -28.0% | -0.7% | 2.82µM* | 0.891µM*
Cc1nc2c(-c3ccccc3)c(C)[nH]n2c(=O)c1Cc1ccccc1 | -21.2% | -0.2% | 7.08µM* | 2.82µM*
COc1ccc(C(=O)N/N=C/c2c[nH]c3ccccc23)cc1 | x | -0.3% | 3.4% | -0.5%
CN(C)c1ncc2nc(-c3ccccc3)c(=O)n(Cc3cccs3)c2n1 | x | x | -4.3% | -12.7%
COc1ccc(C(=O)N/C(=C\c2cn(C)c3ccccc23)C(=O)NCCCn2ccnc2)cc1 | x | 0.1% | 7.3% | 6.1%
C=C1C2CC[C@@]3(C)C(c4ccoc4)OC(=O)C[C@@]13OC1CC(OC(C)=O)C(C)(C)C(CC(=O)OC)[C@@]12C (stereo not given in full) | x | x | -0.9% | 2.82µM*
O=c1c2ccccc2oc2cc(O)c(C3COCC(CO)C(O)C(O)C3O)c(O)c12 (stereo not given) | x | x | u | 10.4%
COc1ccc(-c2csc(NC(=S)NC(=O)/C=C/c3ccco3)n2)cc1OC | 1µM* | -0.9% | 14.1µM* | 7.94µM*
COc1ccc(/C=C/C(=O)NC(=S)NNC(=O)c2ccco2)cc1OC | -12.1% | -0.3% | -2.7% | -8.1%
O=C(Nc1ccc(-c2n[nH]c(=S)o2)cc1)c1ccccc1 | x | -1.0% | -2.2% | -26.7%
O=C(CCN1CCN(Cc2ccccc2)CC1)NNC(=O)Nc1cccc([N+](=O)[O-])c1 | x | 0.4% | -7.9% | 9.3%
CC(C)c1ccc(O)c(NC(=S)NC(=O)c2ccc3c(c2)OCO3)c1 | x | -0.6% | 1.41µM* | 0.562µM*
COC(=O)[C@H](COC(C)(C)C)NC(=O)O[C@@H]1C(=O)c2cc(Br)ccc2O[C@H]1c1cccc(OC)c1 | x | x | 3.7% | 5.6%
Cn1nnc(NC(=O)c2ccccc2)n1 | 11.0%[46.1 µM] | -0.6% | 19.8% | u
SMILES | NPSR antag | B2AR arrestin | Gal4-VP16 FLuc | RORg inh
Nc1ncnc(Oc2cccc3cccnc23)c1[N+](=O)[O-] | 13.8% | u | 8.91µM* | 4.47µM*
Cc1ccc(-c2cc(C(=O)N3CCc4ccccc4C3)[nH]n2)cc1C | x | -1.0% | -4.0% | 1µM*
CC(=O)OC[C@@H]1O[C@H](C/C=N\O[C@@H](C)CN2CCCc3nc(C)c(C)cc32)C=C[C@@H]1OC(C)=O | x | x | 6.7%[10 µM] | -17.1%[10 µM]
O=C(O)c1ccc(N/N=C/C=C/c2ccccc2)cc1 | -17.8% | 0.6% | 1.12µM* | 11.2µM*
Cc1cc(F)ccc1NC(=S)NC1CCCC1 | x | u | 10µM* | 6.31µM*
O=C1CC(c2ccccc2)c2cc(O)ccc2O1 (stereo not given) | -9.4%[46.1 µM] | -1.1% | -15.2% | 11.2µM*
CCCN1C(=O)/C(=C/c2ccc(C)s2)NC1=S | u | -0.6% | 10µM* | 5.62µM*
COC(=O)c1ccccc1-c1ccc(C(c2c(C)[nH][nH]c2=O)c2c(C)[nH][nH]c2=O)o1 | 4.3% | -0.6% | -6.3% | 37.3%
Cc1ccc(NC(=S)NNc2ncc(C(F)(F)F)cc2Cl)cc1 | -8.8%[46.1 µM] | -0.3% | 11.2µM* | 12.6µM*
CC1=NN(C(N)=S)C(=O)C1N=Nc1cccc2ccccc12 (stereo not given) | -25.7% | u | 2.82µM* | 0.631µM*

Screening results from PubChem BioAssay.
